# Compounds with a hit are over-represented: about 5.2% of the library has one in this group of screens.
# PostGolgi yeast: growth inhibition of a yeast mutant, post-Golgi transport screen; post-Golgi transport phenotypic cell assay; inhibition, % at 10 µM; 0.9% of 98,000 active; AID 739;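 also: yeast cells grown in 1536-well plates; yeast grown about 18 h at 30C before absorbance read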
# EphB4 ephrin blk: antagonists of human EphB4-ephrin-B2 interaction; P54760; EphB4 LBD / TNYL-RAW-Alexa532 peptide, fluorescence polarization; inhibition, % at 7 µM; 0.15% of 97,000 active;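 active = inhibition above the screen-wide mean inhibition plus 3 SD, cut at about 15% in these data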;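 also: 0% = DMSO wells and 100% = excess unlabeled TNYL-RAW peptide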
# Calb biofilm kill: kills Candida albicans biofilms; 0.14% of 85,000 active; inhibition, % at 6 µM; AID 834; C. albicans biofilm + clotrimazole, Alamar Blue;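 active = inhibition above 20%; inactive = inhibition below 20%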;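 also: preformed 24 hr biofilms exposed to compound for 48 hr; 0% = biofilm without compound and 100% = blank killed by clotrimazole plus chlorhexidine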
# PostGolgi ctrl: inhibits growth of the yeast control strain; AID 738; 5% of 98,000 active; inhibition, % at 10 µM; efflux-deficient yeast background strain, growth absorbance A615, 16 h
# * hit, by the source's call; . = not tested or not shown. Rule as the data show it, unless noted: active = inhibition above about 30%; inactive = the rest.
SMILES,PostGolgi yeast,EphB4 ephrin blk,Calb biofilm kill,PostGolgi ctrl
Cc1cc2cc(C)c3nnc(SCC(=O)N4CCc5ccccc54)n3c2cc1C,1,1,.,-11
Cc1n[nH]c(C)c1S(=O)(=O)N(CC(=O)Nc1ccc2c(c1)OCCO2)c1ccc(C(C)C)cc1,-1,1,12,4
Cc1c(-c2nc(N)nc(Nc3ccccc3)n2)oc2ccccc12,33*,-10,0,78*
CCCCC(c1nnnn1CCOC)N1CCN(c2cccc(OC)c2)CC1 (stereo not drawn),-1,.,-4,13
COCc1cc(C)nc2sc3c(=O)n(Cc4ccco4)nnc3c12,-4,2,1,2
Cc1ccc(C)c(OCCCCn2cnc3ccccc3c2=O)c1,-1,-3,.,5
CCCSC1=C(C#N)C(c2ccc(Cl)cc2Cl)CC(=O)N1 (stereo not drawn),-2,-7,3,37*
O=C(Nc1ccc(S(=O)(=O)N2CCc3ccccc32)cc1)c1ccc2c(c1)OCO2,-9,0,-2,37*
O=S(=O)(Nc1ccc(N2CCOCC2)cc1)c1ccc2ccccc2c1,4,3,0,48*
CCN1CCCC1CNC(=O)C1CCN(Cc2nc(-c3cccc(Br)c3)oc2C)CC1 (stereo not drawn),0,-6,3,5
N#C/C(=C\c1ccc(Sc2nc3ccccc3[nH]2)o1)c1ccccc1,-9,-1,1,54*
CC1CCCc2sc3nc(NCc4ccco4)n4ncnc4c3c21 (stereo not drawn),-1,4,1,57*
Cc1ccc(O)c(NC(=O)c2cc3nc4c(c(C(F)(F)F)n3n2)CCc2ccccc2-4)c1,2,-2,.,35*
Cc1ccc2nc(NC(=O)CCNS(=O)(=O)c3ccc(Br)s3)sc2c1,4,-4,4,42*
Cc1ccc(C(C)NC(=O)c2cc(C)oc2C)cc1 (stereo not drawn),2,6,6,33*
N#Cc1c(-c2cccs2)cc(C2CC2)nc1SCC(N)=O,-1,2,.,4
CCN1CCN(c2nc3sc4c(c3c3ncnn23)CC(C)CC4)CC1 (stereo not drawn),0,1,1,5
COc1cc2cc(CN(Cc3cccnc3)C(=O)NCc3ccccc3)c(=O)[nH]c2cc1OC,-3,-2,7,17
CCOC(=O)C1(S(=O)(=O)c2ccc(Cl)cc2)CCN(Cc2ccc(C)cc2)CC1,0,3,.,14
CCc1cccc(C)c1NC(=O)CN1C(=O)c2ccccc2S1(=O)=O,5,-3,1,29
O=S(=O)(N1CCCCC1)N1CCN(CC(O)COc2ccc3cc(Br)ccc3c2)CC1 (stereo not drawn),8,-2,-2,18
Cc1ccc2c(CSc3nc4ccccc4c(=O)n3CCCO)cc(=O)oc2c1,.,.,3,.
Cc1ccc(-n2c(Cn3nc(C(F)F)cc3C(F)F)n[nH]c2=S)cc1,0,0,.,6
CCOCCN1CCN(c2c(CC)c(C)nc3cc(-c4cc(OC)cc(OC)c4)nn23)CC1,.,-8,4,.
CC(C)NS(=O)(=O)c1ccc(Oc2ncc(C(F)(F)F)cc2Cl)cc1,3,-1,.,14
SMILES,PostGolgi yeast,EphB4 ephrin blk,Calb biofilm kill,PostGolgi ctrl
Cc1nc(NC(=O)CSc2ccccc2N)sc1C,2,-3,2,-5
COC(=O)c1c(NC(=O)c2nn(C)cc2Cl)sc2c1CCCC2,-2,.,-4,33*
COc1ccc(NC(=O)C2CCCN(S(=O)(=O)c3ccc(C)cc3)C2)cc1OC (stereo not drawn),.,5,.,.
CN(C)c1cccc2c(S(=O)(=O)Nc3ccccn3)cccc12,-24,1,4,36*
COC(=O)c1c(NC(NC(=O)C(C)(C)C)C(Cl)(Cl)Cl)sc2c1CCC2 (stereo not drawn),-2,-6,.,51*
O=[N+]([O-])c1cc(Cl)cc(/C=N\Nc2ccccn2)c1O,80*,0,.,19
COc1cc(NS(=O)(=O)c2ccc(NC(=O)c3ccco3)cc2)nc(OC)n1,-6,-3,2,35*
CCOc1ccccc1C(=O)NC(CO)C(=O)O (stereo not drawn),19,-2,5,-12
c1ccc2c(-c3c[nH]c4ccccc34)c3ccccc3nc2c1,1,-1,.,50*
O=C(C1CCN(C2CC(=O)N(Cc3ccccc3)C2=O)CC1)N1CCCCCC1 (stereo not drawn),32*,6,1,3
O=[N+]([O-])c1cc(Br)c(O)c(/C=N/Nc2nnnn2-c2cccc3ccccc23)c1,-4,9,.,9
CCCCCCSc1nnc(-c2cnn(-c3ccccc3)c2-n2cccc2)n1C,-10,1,2,61*
COc1cccc(C(=O)N2CCN(C3CCC(c4ccccc4)CC3)CC2)c1OC (stereo not drawn),94*,-4,.,54*
Cc1ccc(S(=O)(=O)c2cc(C#N)c(=O)[nH]c2N)cc1,2,1,.,2
CCCc1c(C)c2cc(C)ccc2[nH]c1=O,4,-4,9,7
CCc1cc(=O)oc2cc(C)c(CN3CCCC(C)C3)c(O)c12 (stereo not drawn),33*,3,6,0
CCN(CCNC(=O)CN1CCN(Cc2ccc(Cl)cc2)C1=O)c1ccccc1,-2,3,2,16
CCOc1ccc(OCC)c(NC(=O)CN2CCN(c3cccc(C)c3)CC2)c1,3,.,-2,28
CCOC(=O)c1cc(-c2ccccc2)sc1NC(=O)C(C)Sc1nnnn1C (stereo not drawn),73*,2,4,64*
CCNC(=O)C1CC(=O)N(CC)C(=Nc2cc(Cl)c(O)c(Cl)c2)S1 (stereo not drawn),-2,3,4,4
Cc1cc(C)c(S(=O)(=O)c2ccccc2C)c(Oc2ccccc2)n1,3,0,.,30*
COC(=O)c1sccc1NC(=O)CSc1nnnn1-c1ccccc1C,0,7,27*,14
Cc1ccc(C(=O)c2oc3ccccc3c2N)cc1,.,0,10,.
COc1ccc(C)cc1S(=O)(=O)N1CCN(S(=O)(=O)c2cc(C)ccc2OC)C(C)C1 (stereo not drawn),-7,-14,0,5
CCSc1c(C(=O)NC)ccc2c1C(=O)c1ccccc1C2=O,-1,-1,8,10
SMILES,PostGolgi yeast,EphB4 ephrin blk,Calb biofilm kill,PostGolgi ctrl
COc1ccc(S(=O)(=O)Nc2cc3c4c(oc3c3ccccc23)CC(C)(C)CC4=O)cc1,-14,4,-2,13
O=C(N/N=C/C=C/c1ccccc1)c1cccc(Br)c1,1,-11,8,6
O=C1CC(N2CCN(C3CC(=O)N(CCc4ccccc4)C3=O)CC2)C(=O)N1CCc1ccccc1 (stereo not drawn),-2,-2,6,47*
NC(=O)C1CCCN(S(=O)(=O)c2ccc(Br)cc2)C1 (stereo not drawn),-5,-1,9,8
O=C1COc2cccnc2N1,-1,5,4,38*
CCCCc1cc(=O)oc2cc(C)c(CN3CCCC3)c(O)c12,17,6,3,20
CCOc1nc(-c2ccccc2)ccc1-c1noc(-c2ccc(OC)c(OC)c2)n1,.,.,12,.
CCCCCCOC(=O)C(C#N)c1nc2ccccc2nc1N1CCN(C)CC1 (stereo not drawn),7,17*,8,13
COc1ccccc1NC(=O)c1cc2n(n1)C(C(F)(F)F)CC(c1ccc3c(c1)OCO3)N2 (stereo not drawn),12,-11,-1,37*
Cc1nc(N2CCN(S(=O)(=O)c3cccc4nonc34)CC2)c2c3c(sc2n1)CCCC3,25,.,-4,59*
c1ccc(-c2oc3ncnc(NCCN4CCOCC4)c3c2-c2ccccc2)cc1,15,1,6,92*

# High-throughput results (PubChem)
